We go through 87 compounds from PubChem BioAssay AID588689 (Southern Research Specialized Biocontainment Screening …, 2011).

Among all 340,000 compounds or so, about 1,000 (0.29%) were called active. Cut-off read from the data, not from the text of the source: inconclusive = inhibition above about 29% without an active follow-up result; inactive = below that. Not all results are given here. Results with a measured potency or affinity are listed apart.

The target of the test is Genome polyprotein (Dengue virus type 2 (strain 16681-PDK53)) (UniProt P29991). Briefly: flavivirus cap methylation enzyme inhibition – biochemical, confirmation dose response, primary screen (AID 588689). Particulars: Dengue-2 NS5 methyltransferase capping enzyme assay, at 25 µM, stronger effect = higher value.
Where [1] appears, read: measured here: pilot screen replicate inhibition.

As to `CC(C)(C)c1ccc(C2(C)NC(=O)N(CC(=O)c3ccc[nH]3)C2=O)cc1` (centres undefined), the inhibition is -2.04% (inactive).

Regarding `CC(OC(=O)c1cccc(-n2cnnn2)c1)c1nc2ccccc2c(=O)[nH]1` (centres undefined), the inhibition is -3.65% (inactive).

Turning to `CC(=O)OCC1=C(C(=O)O)N2C(=O)C(NC(=O)CCn3nc(C)c(Cl)c3C)C2SC1` (centres undefined), the inhibition is 0.78% (inactive).

As for `CC(=O)OCC1=C(C(=O)O)N2C(=O)[C@@H](NC(=O)Cc3ccccc3)[C@H]2SC1`, the inhibition is -1.45% (inactive). Same read-out and setting: under `O=C(O)c1cccc(NC(=O)c2ccc3c(c2)C(=O)N(Cc2ccco2)C3=O)c1` stands -0.72% (inactive); under `Cc1nn(-c2ccccc2)c(Cl)c1/C=C1\SC(=S)N(C)C1=O`, 4.37% (inactive); under `O=C(O)COc1ccccc1/C=C1\SC(=O)N(Cc2ccc(F)cc2)C1=O`, 8.1% (inactive). Still for that read-out and setting: under `O=C1NC(=O)/C(=C/c2ccccc2OCc2ccccc2)S1` stands 11.6% (inactive); under `O=C(O)CCCN1C(=O)/C(=C\c2ccco2)SC1=S`, 47.7% (inactive). Same read-out and setting: under `O=C1NC(=O)/C(=C\c2ccccc2OCc2ccccc2)S1` stands -0.78% (inactive); under `O=C(O)CCCCN1C(=O)/C(=C\c2ccc(OCc3ccccc3)c(OCc3ccccc3)c2)SC1=S`, 6.5% (inactive); under `CN1C(=O)/C(=C\c2ccccc2OCc2ccccc2)SC1=S`, -2.61% (inactive). Consider `Cc1nn(-c2ccccc2)c(Cl)c1/C=C1\C(=O)N(C)C(=S)N1C`, for which the inhibition was -12.7% (inactive). Same read-out and setting: under `CC(Oc1ccccc1)C(=O)N=C1SC2CS(=O)(=O)CC2N1Cc1ccccc1` (centres undefined) stands 0% (inactive); under `Cc1nc(-c2ccccc2)sc1C(=O)Nc1ccccc1F`, 0% (inactive); under `CCOC(=O)N1CCN(C(=O)c2cn(CC)c3ccc(S(=O)(=O)N(C)C4CCCCC4)cc3c2=O)CC1`, 2.95% (inactive). On the same count and under the same terms, for `O=C(NO)C1CC2C=CC1C2` (centres undefined) the value was -6.15% (inactive). Still for that read-out and setting: for `CCn1ccc2c(OCC(=O)NCCc3ccc(OC)c(OC)c3)cccc2c1=O` the value was -3.6% (inactive); for `CN1C(=O)S/C(=C/c2ccccc2OCc2ccc(C(=O)O)cc2)C1=O`, 5.16% (inactive); for `CCOc1ccccc1C=C1SC(=S)N(CC)C1=O`, 6.98% (inactive). As for `CC(=C\c1ccccc1)/C=C1/SC(=S)N(CCC(=O)O)C1=O`, the inhibition was 11.1% (inactive).

On to `CC(=C\c1ccccc1)/C=C1/SC(=S)N(CCCC(=O)O)C1=O`, for which the inhibition is 19% (inactive).

In the case of `O=C(Nc1cccc(C(=O)O)c1)/C(=C\c1ccccc1)NC(=O)c1ccccc1Cl`, the inhibition is -2.05% (inactive). On the same count and under the same terms, under `O=C1CCc2cc(S(=O)(=O)NCCc3ccc(Cl)cc3)cc3c2N1CC3` stands 3.62% (inactive); under `O=S(=O)(c1cccc2cccc(Cl)c12)N1CCCC1`, -4.68% (inactive). The same measure, in the same setting: for `O=C(CCC1CCCN(C(=O)CCC(F)(F)F)C1)NCc1ccc(F)c(F)c1` (centres undefined) the value was -0.74% (inactive). On the same count and under the same terms, for `O=C(COC(=O)c1ccco1)NCc1ccccc1Cl` the value was 3.03% (inactive); for `Nc1ccc(S(=O)(=O)c2ccc(N)cc2)cc1`, 1.49% (inactive).

Turning to `Nc1ccc(S(=O)(=O)c2cccc(N)c2)cc1`, the inhibition was -5.56% (inactive). Same read-out and setting: under `COCCn1c(C)cc(C(=O)CSc2n[nH]c(N)n2)c1C` stands -0.41% (inactive); under `O=c1c2c([N+](=O)[O-])cc([N+](=O)[O-])cc2sn1Cc1ccccc1`, 18.3% (inactive).

Consider `O=C1c2c([N+](=O)[O-])cc([N+](=O)[O-])cc2S(=O)N1Cc1ccccc1` (centres undefined), for which the inhibition is 10.1% (inactive).

For `COC(=O)c1ccc(NC(=O)CCCCCn2nnc3ccccc3c2=O)cc1`, the inhibition was -0.65% (inactive). The same measure, in the same setting: for `O=C1CN(C(=O)N[C@@H](Cc2ccccc2)C(=O)N[C@H](Cc2ccccc2)C(=O)O)c2ccccc2N1` the value was -2.17% (inactive); for `COc1cc(OC)cc(N(C(=O)C2COc3ccccc3O2)C(C(=O)NC2CCCCC2)c2ccc(O)cc2)c1` (centres undefined), -5.19% (inactive); for `COc1ccccc1NC(=O)Nc1ccccc1C(N)=O`, -5.31% (inactive). On the same count and under the same terms, under `NC(=O)N/N=C/c1ccc(-c2ccc(S(=O)(=O)Nc3ncccn3)cc2)o1` stands -2.88% (inactive). Take `CCOc1ccc(C(=O)N/N=C/c2ccc(-c3ccc(S(=O)(=O)Nc4ncccn4)cc3)o2)cc1`: the inhibition was 0.82% (inactive). Same read-out and setting: for `CCOC(=O)CC(=O)CSc1ccc2nnc(-c3ccc(F)cc3)n2n1` the value was 0.81% (inactive); for `CC(C)CCN1CN(S(=O)(=O)c2cccs2)c2nc3ccccc3nc21`, -2.77% (inactive); for `COc1cc(NC(=S)NN2CCN(C)CC2)cc(OC)c1`, -3.9% (inactive). On the same count and under the same terms, for `N#C/C(=C\C=C\c1ccccc1[N+](=O)[O-])c1nc(-c2ccc3c(c2)OCO3)cs1` the value was -0.69% (inactive); for `COc1ccc(-c2cc(C(F)(F)F)n3nc(C(=O)NCc4ccco4)cc3n2)cc1`, -2.82% (inactive). As to `CCc1ccc(N2C(=O)c3sc4nnc(C)c(=O)n4c3C2=O)cc1`, the inhibition is -0.68% (inactive). Under setting [1], the inhibition came out at 5.46%. In the case of `Cc1ccc(N2C(=O)c3sc4nnc(C)c(=O)n4c3C2=O)cc1`, the inhibition was 0% (inactive). With `Cc1ccc(S(=O)(=O)N2CCCCC2)cc1NC(=O)c1ccco1`, the inhibition was -2.75% (inactive). Same read-out and setting: for `Cc1ccc(C)c(OCc2cc(C(=O)NC(C)c3cnn(C)c3)no2)c1` (centres undefined) the value was -5% (inactive); for `CCOC(=O)N1CCC(Nc2c(-c3ccc(C)c(C)c3)c(=O)c2=O)CC1`, -8.18% (inactive). As to `COc1ccc(S(=O)(=O)Nc2cccc3c2O[C@H](CN(C)C(=O)Nc2ccc(C(F)(F)F)cc2)[C@@H](C)CN([C@H](C)CO)C3=O)cc1`, the inhibition was -2.11% (inactive). The same measure, in the same setting: under `O=C(CN1C(=O)S/C(=C\c2cccs2)C1=O)Nc1ccc(O)cc1C(=O)O` stands 14.3% (inactive). For `O=C(CN1C(=O)S/C(=C\c2cccs2)C1=O)Nc1ccc(C(=O)O)c(O)c1`, the inhibition is 15% (inactive). On the same count and under the same terms, for `Cc1ccc(/C=C2\SC(=S)N(CCC(=O)NNC(=O)c3ccc(O)cc3)C2=O)cc1` the value was -0.88% (inactive); for `O=C(CCCN1C(=O)/C(=C\c2cccs2)SC1=S)Nc1ccc(O)cc1C(=O)O`, -9.83% (inactive). On the same count and under the same terms, for `O=C(CN1C(=O)S/C(=C\c2cccs2)C1=O)Nc1ccc(O)c(C(=O)O)c1` the value was 8.14% (inactive); for `O=C(CCN1C(=O)/C(=C/c2ccco2)SC1=S)Nc1ccc(C(=O)O)c(O)c1`, 48.7% (inactive). Same read-out and setting: under `O=C(CCCN1C(=O)/C(=C\c2ccccc2)SC1=S)Nc1ccc(O)cc1C(=O)O` stands 20.6% (inactive); under `O=C(CN1C(=O)/C(=C/c2ccco2)SC1=S)Nc1ccc(C(=O)O)c(O)c1`, 36.5% (inactive); under `CC(C)(CNC(=O)c1ccccc1F)CNC(=O)c1ccccc1F`, 3.07% (inactive). As for `CC(C)OC(=O)N(C)C[C@H]1OCc2cnnn2CCCC(=O)N([C@H](C)CO)C[C@H]1C`, the inhibition was -3.41% (inactive).

On to `COc1ccc(C2=NS(=O)(=O)N(C)C(C(=O)NC3CCCCC3)=C2)cc1OC`, for which the inhibition is -5.5% (inactive). Take `O=S(=O)(CCc1nc2ccccc2o1)c1ccc2ccccc2c1`: the inhibition is -2.77% (inactive).

Regarding `CC(Sc1nnc(COc2ccc(Cl)cc2)n1Cc1ccccc1)C(=O)O` (centres undefined), the inhibition was 0.73% (inactive). On to `CCN(CC)C(=O)C1=C(C)N(CCC2=CCCCC2)C(=O)C(CC(=O)NCC2CCCCC2)C1` (centres undefined), for which the inhibition is -0.57% (inactive). As for `O=[N+]([O-])c1cc(C(F)(F)F)cc([N+](=O)[O-])c1NN=C1CCCCC1`, the inhibition was -139% (inactive). The same measure, in the same setting: for `CC1(C)CC(=O)C=C(NCc2ccc(C(=O)O)cc2)C1` the value was -7.73% (inactive); for `COc1ccc(CN2C(=O)C(C)Nc3ncnc(N4CCOCC4)c32)cc1` (centres undefined), -5.79% (inactive). Regarding `COc1ccc(S(=O)(=O)N(CCCN2CCOCC2)Cc2cccc3ccccc23)cc1`, the inhibition is 1.67% (inactive). On the same count and under the same terms, under `CCN(CC)c1ccc(C(=C2C=CC(=[N+](CC)CC)C=C2)c2ccc(N(CC)CC)cc2)cc1` stands 17% (inactive); under `CCN(CC)c1ccc(C(=C2C=CC(=[N+](CC)CC)C=C2)c2ccc(S(=O)(=O)O)cc2S(=O)(=O)[O-])cc1`, 1.48% (inactive). For the compound `Cc1ccc2[nH]cc(CCNC(=O)c3ccc4c(c3)OCO4)c2c1`, the inhibition was 1.31% (inactive). The inhibition under setting [1] is -1.82%. As for `O=S(=O)(NCc1nnc2ccccn12)c1ccc(F)cc1`, the inhibition is -3.63% (inactive). Same read-out and setting: under `Cc1sc(N2C(=O)C3C4C=CC(C4)C3C2=O)c(C#N)c1C` (centres undefined) stands -2.18% (inactive); under `CC(C)[C@H](NC(=O)c1c(F)cccc1F)C(=O)OCC(=O)NNC(=O)c1ccccc1`, -2.88% (inactive); under `CN(C)c1ccc2c(O)cc(=O)n(C)c2c1`, 23.3% (inactive). For `CN(C)c1ccc(Cc2ccc(N(C)C)cc2)cc1`, the inhibition was 4.45% (inactive).

As to `COc1cc(NC(=O)c2cccs2)c(OC)cc1NC(=O)c1cccs1`, the inhibition is -7.78% (inactive). Still for that read-out and setting: for `CCC(C)N(C(=O)CSc1nc(C)nc2ccccc12)C1CCS(=O)(=O)C1` (centres undefined) the value was -9.59% (inactive); for `O=C(c1ccccc1)N1CCN(c2ccc(N3CCOCC3)nn2)CC1`, 0.74% (inactive). Regarding `C[C@H](CO)N1C[C@H](C)[C@H](CN(C)C(=O)Nc2ccccc2)OCc2cnnn2CCCC1=O`, the inhibition is 1.65% (inactive). On the same count and under the same terms, for `O=C1C=C(Nc2ccccc2O)c2ccccc2C1=O` the value was 19% (inactive); for `O=C1C=C(Nc2cccnc2)c2ccccc2C1=O`, 33.2% (inactive). The same measure, in the same setting: under `CSc1nnc(C)c(=O)n1COC(=O)COc1ccc2ccccc2c1` stands 3.64% (inactive); under `COc1ccc(-c2c(C#Cc3ccc(N(C)C)cc3)c3ccccc3n2C)cc1`, 6.35% (inactive). On the same count and under the same terms, for `Cc1cc(-c2ccc([N+](=O)[O-])cc2)nc2ccccc12` the value was 0% (inactive); for `Cc1nc2c(-c3ccccc3)c(C)nn2c(N)c1-c1ccccc1`, -5.49% (inactive); for `C[C@@]12C(=O)Nc3cc(F)c(F)cc3C(=O)N1[C@H]1c3cc(Cl)ccc3OC[C@@H]1[C@@H]2c1ccccc1`, 2.81% (inactive).

Take `Cc1cc(C)c2[nH]c(=O)c(C(c3nnnn3Cc3ccc4c(c3)OCO4)N3CCCCC3)cc2c1` (centres undefined): the inhibition was 9.03% (inactive).
